The source made the active and inactive calls. How the calls were made is not given here.
Target: Bcl-2-like protein 2 (Homo sapiens) (UniProt Q92843)
Experiment: Bcl-W/Bim complex disruptors – biochemical, multiplexed, bead-based flow cytometry, HTS hits, confirmation (AID 2081)

Chain of Bcl-2-like protein 2 (Homo sapiens) (Q92843 whole entry, looked up): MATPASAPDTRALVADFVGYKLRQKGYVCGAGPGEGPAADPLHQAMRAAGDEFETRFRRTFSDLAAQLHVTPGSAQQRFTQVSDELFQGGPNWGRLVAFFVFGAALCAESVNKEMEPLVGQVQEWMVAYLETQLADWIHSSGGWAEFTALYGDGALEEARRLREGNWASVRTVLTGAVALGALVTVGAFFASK

O=C1NC(=O)C2(Cc3c(nc4ccccn4c3=O)N3CCCCCC32)C(=O)N1Cc1ccccc1 (configuration not stated)
outcome: inactive

O=C1NC(=O)C(=Cc2ccc(-c3cc(Cl)ccc3[N+](=O)[O-])o2)C(=O)N1
outcome: inactive
